One compound from ChEMBL document CHEMBL1961873, “Compounds: GSK PKIS; Assays: Nanosyn kinase panel” (2012) can be followed below.

Assay [1] has as its target Protein kinase C gamma type (Homo sapiens) (UniProt P05129). The settings on record: at 1 µM.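 Also: each value is an averaged percent inhibition of the enzyme.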
Assay [2] deals with T1, Protein kinase C iota type (Homo sapiens) (UniProt P41743).
T1 sequence (whole entry): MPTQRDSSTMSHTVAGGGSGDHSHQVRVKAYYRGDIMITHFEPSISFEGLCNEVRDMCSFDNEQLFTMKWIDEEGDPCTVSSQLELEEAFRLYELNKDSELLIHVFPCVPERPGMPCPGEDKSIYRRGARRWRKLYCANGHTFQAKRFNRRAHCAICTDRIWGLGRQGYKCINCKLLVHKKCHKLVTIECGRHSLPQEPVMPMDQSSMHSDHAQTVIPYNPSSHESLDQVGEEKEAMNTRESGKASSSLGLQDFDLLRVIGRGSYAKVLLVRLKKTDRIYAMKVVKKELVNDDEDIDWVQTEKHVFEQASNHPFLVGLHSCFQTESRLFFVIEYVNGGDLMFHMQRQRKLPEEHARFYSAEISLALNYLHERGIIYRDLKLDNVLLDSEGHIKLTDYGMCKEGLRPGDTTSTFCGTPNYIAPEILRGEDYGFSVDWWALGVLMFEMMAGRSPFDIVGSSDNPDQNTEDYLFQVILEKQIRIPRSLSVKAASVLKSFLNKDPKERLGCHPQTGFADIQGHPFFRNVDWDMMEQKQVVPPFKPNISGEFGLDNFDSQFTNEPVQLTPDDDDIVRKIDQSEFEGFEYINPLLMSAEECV
Particulars: at 0.1 µM.

Assay [3] addresses T1, Protein kinase C iota type (Homo sapiens). Particulars: at 1 µM.
Assay [4] concerns the target Protein kinase C theta type (Homo sapiens) (UniProt Q04759). The settings on record: at 0.1 µM.
Assay [5] has the same target. Particulars: at 1 µM.
The target in assay [6] is Protein kinase C beta type (Homo sapiens) (UniProt P05771). Particulars: at 0.1 µM.
The target is the same in assay [7]. Particulars: at 1 µM.
Assay [8] has as its target T2, Serine/threonine-protein kinase D1 (Homo sapiens) (UniProt Q15139).
T2 sequence (whole entry): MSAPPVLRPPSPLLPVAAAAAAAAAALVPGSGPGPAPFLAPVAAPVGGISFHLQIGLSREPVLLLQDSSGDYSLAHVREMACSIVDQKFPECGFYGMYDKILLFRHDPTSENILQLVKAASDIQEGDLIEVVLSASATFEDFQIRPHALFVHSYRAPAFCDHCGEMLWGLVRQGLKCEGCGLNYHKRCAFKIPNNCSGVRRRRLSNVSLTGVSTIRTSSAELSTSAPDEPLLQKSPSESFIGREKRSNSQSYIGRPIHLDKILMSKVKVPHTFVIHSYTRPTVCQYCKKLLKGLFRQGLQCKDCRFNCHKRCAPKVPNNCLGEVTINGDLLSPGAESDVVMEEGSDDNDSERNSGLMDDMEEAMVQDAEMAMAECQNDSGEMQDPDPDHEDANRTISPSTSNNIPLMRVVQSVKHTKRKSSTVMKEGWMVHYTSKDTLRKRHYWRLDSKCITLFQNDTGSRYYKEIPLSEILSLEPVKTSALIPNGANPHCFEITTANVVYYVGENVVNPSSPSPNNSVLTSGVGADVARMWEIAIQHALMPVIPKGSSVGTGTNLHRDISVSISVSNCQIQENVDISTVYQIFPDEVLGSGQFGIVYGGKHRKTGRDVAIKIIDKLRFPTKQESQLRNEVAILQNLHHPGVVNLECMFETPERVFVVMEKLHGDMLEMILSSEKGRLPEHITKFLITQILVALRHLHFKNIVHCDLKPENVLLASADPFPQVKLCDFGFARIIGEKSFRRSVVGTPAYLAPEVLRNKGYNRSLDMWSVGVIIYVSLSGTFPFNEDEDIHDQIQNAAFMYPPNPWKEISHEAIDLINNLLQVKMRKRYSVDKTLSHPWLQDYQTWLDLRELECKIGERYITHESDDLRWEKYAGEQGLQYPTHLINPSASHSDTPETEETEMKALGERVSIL
Particulars: at 0.1 µM.

The target in assay [9] is T2, Serine/threonine-protein kinase D1 (Homo sapiens). The settings on record: at 1 µM.
Assay [10] concerns the target T3, Serine/threonine-protein kinase D2 (Homo sapiens) (UniProt Q9BZL6).
T3 sequence (whole entry): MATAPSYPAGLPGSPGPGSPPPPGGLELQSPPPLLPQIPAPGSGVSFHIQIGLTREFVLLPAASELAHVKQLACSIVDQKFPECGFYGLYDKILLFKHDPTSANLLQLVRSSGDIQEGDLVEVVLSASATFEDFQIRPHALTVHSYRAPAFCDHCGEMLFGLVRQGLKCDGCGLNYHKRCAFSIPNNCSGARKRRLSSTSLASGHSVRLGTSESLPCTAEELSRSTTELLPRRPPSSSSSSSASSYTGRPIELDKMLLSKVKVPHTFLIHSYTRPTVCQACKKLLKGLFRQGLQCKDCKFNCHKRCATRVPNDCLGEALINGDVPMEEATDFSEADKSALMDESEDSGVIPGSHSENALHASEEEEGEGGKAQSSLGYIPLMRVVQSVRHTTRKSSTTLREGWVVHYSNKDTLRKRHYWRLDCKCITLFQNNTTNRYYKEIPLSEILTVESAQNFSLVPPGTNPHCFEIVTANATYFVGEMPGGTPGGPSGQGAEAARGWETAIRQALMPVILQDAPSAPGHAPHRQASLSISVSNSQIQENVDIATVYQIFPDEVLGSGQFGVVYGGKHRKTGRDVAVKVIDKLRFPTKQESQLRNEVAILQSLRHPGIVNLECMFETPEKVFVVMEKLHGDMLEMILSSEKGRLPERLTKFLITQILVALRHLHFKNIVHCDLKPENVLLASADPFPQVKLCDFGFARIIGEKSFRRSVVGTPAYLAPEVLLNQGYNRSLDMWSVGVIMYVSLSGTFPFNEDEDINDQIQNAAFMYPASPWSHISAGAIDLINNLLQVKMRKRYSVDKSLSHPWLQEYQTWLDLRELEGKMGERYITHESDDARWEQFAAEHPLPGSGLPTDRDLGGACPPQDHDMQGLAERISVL
The settings on record: at 0.1 µM.

Assay [11] has as its target T3, Serine/threonine-protein kinase D2 (Homo sapiens). Particulars: at 1 µM.
Assay [12] deals with T4, Serine/threonine-protein kinase D3 (Homo sapiens) (UniProt O94806).
T4 sequence (whole entry): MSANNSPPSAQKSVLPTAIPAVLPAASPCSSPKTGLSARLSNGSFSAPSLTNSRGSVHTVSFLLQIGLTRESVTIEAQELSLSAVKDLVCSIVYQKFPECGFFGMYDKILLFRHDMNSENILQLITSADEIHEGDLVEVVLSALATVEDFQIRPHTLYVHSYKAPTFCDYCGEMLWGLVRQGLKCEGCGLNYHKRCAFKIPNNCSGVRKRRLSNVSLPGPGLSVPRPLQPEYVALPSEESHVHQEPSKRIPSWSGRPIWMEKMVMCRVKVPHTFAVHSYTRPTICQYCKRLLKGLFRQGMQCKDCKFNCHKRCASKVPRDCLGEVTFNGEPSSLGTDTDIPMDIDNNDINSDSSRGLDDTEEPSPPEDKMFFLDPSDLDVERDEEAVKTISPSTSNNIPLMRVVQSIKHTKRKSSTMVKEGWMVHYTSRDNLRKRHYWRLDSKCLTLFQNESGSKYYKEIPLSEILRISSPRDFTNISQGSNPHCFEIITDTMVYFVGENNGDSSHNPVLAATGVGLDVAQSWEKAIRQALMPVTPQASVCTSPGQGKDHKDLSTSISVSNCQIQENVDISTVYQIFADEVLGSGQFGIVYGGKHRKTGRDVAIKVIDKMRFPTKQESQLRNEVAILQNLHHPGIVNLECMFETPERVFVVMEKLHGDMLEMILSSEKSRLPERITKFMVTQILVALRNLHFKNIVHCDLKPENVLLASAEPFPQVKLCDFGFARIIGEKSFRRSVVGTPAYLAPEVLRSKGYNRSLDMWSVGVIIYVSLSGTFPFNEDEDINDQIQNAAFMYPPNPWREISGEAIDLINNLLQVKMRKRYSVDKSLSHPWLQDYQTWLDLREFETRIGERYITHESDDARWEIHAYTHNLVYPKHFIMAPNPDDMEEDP
The settings on record: at 0.1 µM.

Assay [13] concerns the target T4, Serine/threonine-protein kinase D3 (Homo sapiens). The settings on record: at 1 µM.
Assay [14] concerns the target T5, cGMP-dependent protein kinase 1 (Homo sapiens) (UniProt Q13976).
T5 sequence (whole entry): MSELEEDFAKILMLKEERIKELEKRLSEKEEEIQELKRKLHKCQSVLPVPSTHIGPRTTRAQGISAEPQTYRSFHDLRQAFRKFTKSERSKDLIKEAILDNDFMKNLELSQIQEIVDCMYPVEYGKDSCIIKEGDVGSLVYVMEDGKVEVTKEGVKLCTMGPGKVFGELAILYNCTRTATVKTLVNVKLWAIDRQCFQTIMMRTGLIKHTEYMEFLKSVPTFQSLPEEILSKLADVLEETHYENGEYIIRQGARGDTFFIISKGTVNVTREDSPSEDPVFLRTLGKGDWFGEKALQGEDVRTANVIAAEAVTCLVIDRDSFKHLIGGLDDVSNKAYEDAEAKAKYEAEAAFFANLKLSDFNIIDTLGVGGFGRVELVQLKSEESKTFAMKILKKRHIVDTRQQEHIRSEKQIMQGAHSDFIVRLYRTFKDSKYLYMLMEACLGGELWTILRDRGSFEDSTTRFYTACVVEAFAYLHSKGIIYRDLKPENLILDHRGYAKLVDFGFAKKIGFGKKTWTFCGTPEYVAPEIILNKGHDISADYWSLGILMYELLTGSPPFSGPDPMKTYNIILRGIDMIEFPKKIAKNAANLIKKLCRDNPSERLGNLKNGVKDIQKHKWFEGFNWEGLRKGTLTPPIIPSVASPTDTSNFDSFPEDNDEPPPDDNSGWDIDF
Particulars: at 0.1 µM.

The target in assay [15] is T5, cGMP-dependent protein kinase 1 (Homo sapiens). Particulars: at 1 µM.
Assay [16] addresses T6, cGMP-dependent protein kinase 2 (Homo sapiens) (UniProt Q13237).
T6 sequence (whole entry): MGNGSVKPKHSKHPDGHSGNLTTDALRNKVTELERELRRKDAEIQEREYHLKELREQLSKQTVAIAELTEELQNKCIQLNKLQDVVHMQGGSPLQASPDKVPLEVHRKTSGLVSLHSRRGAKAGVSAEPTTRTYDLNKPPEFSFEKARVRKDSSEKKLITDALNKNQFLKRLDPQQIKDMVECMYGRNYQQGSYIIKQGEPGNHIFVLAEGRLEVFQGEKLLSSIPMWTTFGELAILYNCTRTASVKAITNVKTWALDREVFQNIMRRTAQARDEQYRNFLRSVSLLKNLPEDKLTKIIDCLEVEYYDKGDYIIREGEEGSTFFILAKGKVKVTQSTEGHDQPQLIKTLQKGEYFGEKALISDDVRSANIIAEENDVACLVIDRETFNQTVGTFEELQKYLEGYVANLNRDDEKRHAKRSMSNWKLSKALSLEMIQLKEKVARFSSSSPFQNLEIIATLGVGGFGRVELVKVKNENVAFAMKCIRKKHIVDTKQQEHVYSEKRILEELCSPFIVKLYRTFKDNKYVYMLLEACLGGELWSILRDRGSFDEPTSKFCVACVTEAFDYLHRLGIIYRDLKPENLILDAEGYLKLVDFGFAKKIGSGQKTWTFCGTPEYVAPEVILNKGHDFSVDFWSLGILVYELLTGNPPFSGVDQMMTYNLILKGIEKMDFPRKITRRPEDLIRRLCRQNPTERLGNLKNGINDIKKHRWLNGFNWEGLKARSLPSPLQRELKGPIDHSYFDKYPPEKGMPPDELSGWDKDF
The settings on record: at 0.1 µM.

Assay [17] deals with T6, cGMP-dependent protein kinase 2 (Homo sapiens). Particulars: at 1 µM.
Assay [18] addresses T7, cAMP-dependent protein kinase catalytic subunit PRKX (Homo sapiens) (UniProt P51817).
T7 sequence (whole entry): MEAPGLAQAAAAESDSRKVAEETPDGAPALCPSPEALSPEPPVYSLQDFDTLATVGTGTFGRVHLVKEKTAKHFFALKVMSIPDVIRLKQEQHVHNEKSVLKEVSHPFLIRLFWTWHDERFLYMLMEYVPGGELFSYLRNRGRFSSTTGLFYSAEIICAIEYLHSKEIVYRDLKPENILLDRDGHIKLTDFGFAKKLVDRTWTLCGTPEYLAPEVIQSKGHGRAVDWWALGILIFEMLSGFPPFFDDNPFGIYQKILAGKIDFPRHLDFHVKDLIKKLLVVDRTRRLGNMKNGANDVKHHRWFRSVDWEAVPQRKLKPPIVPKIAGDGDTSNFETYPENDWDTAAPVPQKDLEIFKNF
Particulars: at 0.1 µM.

Assay [19] has as its target T7, cAMP-dependent protein kinase catalytic subunit PRKX (Homo sapiens). The settings on record: at 1 µM.
Assay [20] concerns the target Rho-associated protein kinase 1 (Homo sapiens) (UniProt Q13464). Particulars: at 0.1 µM.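 Also: values are mean percent inhibition of ROCK1.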

SMILES strings stand for the structures.

Chain of Protein kinase C beta type (Homo sapiens) (P05771 2-671 limits assumed): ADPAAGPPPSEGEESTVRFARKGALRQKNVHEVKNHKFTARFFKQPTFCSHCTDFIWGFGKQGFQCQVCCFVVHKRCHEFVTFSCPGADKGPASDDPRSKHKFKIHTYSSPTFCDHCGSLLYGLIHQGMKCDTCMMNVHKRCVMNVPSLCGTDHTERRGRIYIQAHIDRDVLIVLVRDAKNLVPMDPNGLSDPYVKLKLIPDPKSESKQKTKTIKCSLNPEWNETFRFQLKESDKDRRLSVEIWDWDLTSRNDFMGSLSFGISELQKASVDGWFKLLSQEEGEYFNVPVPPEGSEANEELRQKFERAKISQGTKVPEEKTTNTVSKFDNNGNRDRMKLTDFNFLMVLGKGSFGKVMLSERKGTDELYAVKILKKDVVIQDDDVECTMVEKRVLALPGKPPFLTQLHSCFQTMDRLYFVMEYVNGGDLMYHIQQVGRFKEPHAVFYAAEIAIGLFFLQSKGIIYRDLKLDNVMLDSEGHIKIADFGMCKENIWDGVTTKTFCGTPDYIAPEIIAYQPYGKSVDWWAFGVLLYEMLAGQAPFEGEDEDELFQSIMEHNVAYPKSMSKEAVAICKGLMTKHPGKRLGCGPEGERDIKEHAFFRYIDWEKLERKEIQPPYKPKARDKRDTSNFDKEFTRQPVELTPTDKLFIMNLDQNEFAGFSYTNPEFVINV
Chain of Protein kinase C theta type (Homo sapiens) (Q04759 whole entry, looked up): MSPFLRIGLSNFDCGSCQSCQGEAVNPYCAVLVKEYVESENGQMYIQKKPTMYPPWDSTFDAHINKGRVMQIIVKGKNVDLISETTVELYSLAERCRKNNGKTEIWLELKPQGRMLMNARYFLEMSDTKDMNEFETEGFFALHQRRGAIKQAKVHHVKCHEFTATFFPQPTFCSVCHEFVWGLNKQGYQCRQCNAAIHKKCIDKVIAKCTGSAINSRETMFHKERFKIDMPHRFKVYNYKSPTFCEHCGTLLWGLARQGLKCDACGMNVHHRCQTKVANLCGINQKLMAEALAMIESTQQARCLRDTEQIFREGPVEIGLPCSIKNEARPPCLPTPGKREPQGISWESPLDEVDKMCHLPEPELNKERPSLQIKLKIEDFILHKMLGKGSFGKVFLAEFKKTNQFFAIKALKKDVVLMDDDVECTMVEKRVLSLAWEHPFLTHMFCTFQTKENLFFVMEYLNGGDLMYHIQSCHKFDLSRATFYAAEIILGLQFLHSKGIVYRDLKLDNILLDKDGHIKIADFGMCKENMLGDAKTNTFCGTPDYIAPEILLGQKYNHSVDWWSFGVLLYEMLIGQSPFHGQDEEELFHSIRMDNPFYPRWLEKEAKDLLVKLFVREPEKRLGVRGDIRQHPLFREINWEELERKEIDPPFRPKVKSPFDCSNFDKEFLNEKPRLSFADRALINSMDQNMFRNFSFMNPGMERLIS
Chain of Rho-associated protein kinase 1 (Homo sapiens) (Q13464 2-1354 limits assumed): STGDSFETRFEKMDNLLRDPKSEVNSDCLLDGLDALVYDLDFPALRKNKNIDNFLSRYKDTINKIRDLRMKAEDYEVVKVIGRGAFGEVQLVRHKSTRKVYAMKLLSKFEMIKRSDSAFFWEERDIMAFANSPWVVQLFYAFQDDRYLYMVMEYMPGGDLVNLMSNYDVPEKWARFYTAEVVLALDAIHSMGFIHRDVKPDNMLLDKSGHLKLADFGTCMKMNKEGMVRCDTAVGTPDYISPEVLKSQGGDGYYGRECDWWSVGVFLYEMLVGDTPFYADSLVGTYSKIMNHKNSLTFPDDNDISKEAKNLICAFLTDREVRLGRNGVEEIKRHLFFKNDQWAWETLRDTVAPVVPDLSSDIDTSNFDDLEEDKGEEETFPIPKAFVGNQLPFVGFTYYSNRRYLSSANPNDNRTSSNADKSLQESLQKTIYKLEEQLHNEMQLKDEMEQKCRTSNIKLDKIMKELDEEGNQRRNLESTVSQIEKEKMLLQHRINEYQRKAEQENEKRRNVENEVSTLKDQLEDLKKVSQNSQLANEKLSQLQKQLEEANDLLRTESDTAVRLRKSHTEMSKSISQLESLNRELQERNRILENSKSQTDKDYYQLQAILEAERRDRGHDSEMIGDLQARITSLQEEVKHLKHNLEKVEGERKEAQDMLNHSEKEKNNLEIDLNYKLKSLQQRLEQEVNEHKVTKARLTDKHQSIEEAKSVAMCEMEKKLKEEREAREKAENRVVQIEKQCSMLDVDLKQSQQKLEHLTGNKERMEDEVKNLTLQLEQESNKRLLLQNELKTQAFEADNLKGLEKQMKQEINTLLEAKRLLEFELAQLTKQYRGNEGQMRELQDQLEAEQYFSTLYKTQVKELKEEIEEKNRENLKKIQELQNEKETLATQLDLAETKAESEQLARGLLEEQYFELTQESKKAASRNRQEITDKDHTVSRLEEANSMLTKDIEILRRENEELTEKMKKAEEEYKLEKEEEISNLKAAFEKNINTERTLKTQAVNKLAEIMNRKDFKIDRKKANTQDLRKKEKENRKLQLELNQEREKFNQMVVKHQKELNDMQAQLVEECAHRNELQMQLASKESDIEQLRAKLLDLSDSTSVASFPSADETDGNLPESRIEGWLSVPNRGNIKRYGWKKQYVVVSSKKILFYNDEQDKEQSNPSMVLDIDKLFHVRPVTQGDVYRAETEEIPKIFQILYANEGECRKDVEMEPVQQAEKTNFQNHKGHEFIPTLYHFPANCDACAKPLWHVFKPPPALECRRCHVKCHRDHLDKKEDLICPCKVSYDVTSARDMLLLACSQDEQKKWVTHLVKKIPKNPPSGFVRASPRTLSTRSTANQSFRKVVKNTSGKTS

`c1ccc(Oc2ccc(Nc3ncc(-c4ccccc4)o3)cc2)cc1`: the inhibition in [1] amounted to 3.46%; in assay [2] it was 1.87%; in assay [3], 0.57%; in assay [4], 1.08%; in [5], 0.33%; in assay [6], 0.45%. Also, the inhibition is 1.67% in assay [7]; 2.12% in [8]; 4.49% in assay [9]; 1.43% in [10]; 3.8% in [11]; 2.14% in assay [12]. The inhibition in [13] stood at 3.61%; in assay [14], 2.21%; in [15] it was 3.15%; in [16], 1.21%; in [17] it was 3.1%; in assay [18], 2.99%. Also, the inhibition is 6.18% in assay [19] and 3.48% in assay [20].
